Rows were chosen to be rich in hits. Some 2.4% of all compounds tested hit in one or more screens of this group.
D2 antagonist – HTS Assay for Allosteric Antagonists of the Human D2 Dopamine Receptor: Primary Screen for Antagonists; D(2) dopamine receptor (Homo sapiens), P14416; HEK293 TREx D2 cells, calcium flux, dopamine EC80; inhibition, % at 10 µM; hit rate 2% among 340,000; AID 485344, 2010; in the data active = inhibition above about 30%; inactive = below that, where a call was filed
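Read-out: kinetic calcium fluorescence (1 cycle/s) in inducible HEK293 T-REx D2 cells after an EC80 dopamine addition that followed 180 s compound preincubation. Loss of the dopamine response indicates antagonism.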
D2 PAM-1 – HTS Assay for Positive Allosteric Modulators of the Human D2 Dopamine Receptor: Primary Screen for Potentiators. D(2) dopamine receptor (Homo sapiens), P14416. HEK293 T-REx D2, calcium flux, EC20 dopamine potentiation. potentiation, % at 10 µM. hit rate 0.34% among 340,000. AID 485347, 2010;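 active = potentiation over 3 SD above the plate norm, cut at about 30% in these data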
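Cells plated with tetracycline inducer and held overnight at 30 C; calcium dye loaded 30–90 min at room temperature; baseline taken, compound added and read 180 s; EC20 dopamine then added and read 180 s.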
D2 ag-1 – HTS Assay for Allosteric Agonists of the Human D2 Dopamine Receptor: Primary Screen for Agonists; HEK293 T-REx D2 cells, calcium flux agonist mode; hit rate 0.53% among 340,000; AID 485358, 2010; activation, % at 2 µM; D(2) dopamine receptor (Homo sapiens), P14416;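 active = activation over 3 SD above normal in the single-dose calcium agonist read, cut at about 30% in these data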
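HEK293 Trex D2 cells, tetracycline-induced, o/n 30 C 5% CO2; no-wash Ca dye, RT 30–90 min; 10-cycle baseline, 23 nl cpd added, kinetic Ca read 180 s; agonist hits = positive Ca response.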
D2 ag-2 – Beta-Arrestin HTS for Positive Allosteric Modulators of the Human D2 Dopamine Receptor: Agonists. DiscoveRx PathHunter D2 beta-arrestin, luminescence, 90 min; 100% = 57 uM dopamine signal. activation, % (test concentration not listed). hit rate 0.084% among 360,000. AID 624465, 2012; in the data active = activation above about 40%; inconclusive = between about 15% and that limit
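Agonist mode: compounds alone added to overnight-plated D2 PathHunter cells for 90 min at 37 C, with 57 uM final dopamine (EC100) defining full response. Beta-arrestin recruitment detected by chemiluminescent reagent, read after 1 h at ambient temperature.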
D2 PAM-2 – Beta-Arrestin HTS for Positive Allosteric Modulators of the Human D2 Dopamine Receptor: Potentiators. DiscoveRx D2 beta-arrestin cells, luminescence, 90 min; 100% = 57 uM dopamine signal. D(2) dopamine receptor (Homo sapiens), P14416. potentiation, % (no concentration beside the values). hit rate 0.23% among 360,000; in the data active = potentiation above about 50%; inconclusive = mostly about 30% to 49%
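PathHunter D2 cells, attached overnight at 37 deg C, received compound in DMSO plus dopamine at EC20 (50 nM final) for 90 min at 37 deg C. Beta-arrestin recruitment was read as luminescence after 1 h with detection reagent at ambient temperature.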
D3 arrestin ag – qHTS of D3 Dopamine Receptor Agonist: D3 Dopamine Receptor B-arrestin Agonist Confirmatory Assay. shares compounds with D2 ag-1. DiscoveRx D3 beta-arrestin cells, luminescence, 90 min. Potency, µM (titrated, usually from 76.9 µM), most hits filed as activators. hit rate 4% among 2,300. AID 720506, 2013; note: nearly all actives have a fitted effect of over 70% in size
Target sequence (P35462 whole entry, looked up): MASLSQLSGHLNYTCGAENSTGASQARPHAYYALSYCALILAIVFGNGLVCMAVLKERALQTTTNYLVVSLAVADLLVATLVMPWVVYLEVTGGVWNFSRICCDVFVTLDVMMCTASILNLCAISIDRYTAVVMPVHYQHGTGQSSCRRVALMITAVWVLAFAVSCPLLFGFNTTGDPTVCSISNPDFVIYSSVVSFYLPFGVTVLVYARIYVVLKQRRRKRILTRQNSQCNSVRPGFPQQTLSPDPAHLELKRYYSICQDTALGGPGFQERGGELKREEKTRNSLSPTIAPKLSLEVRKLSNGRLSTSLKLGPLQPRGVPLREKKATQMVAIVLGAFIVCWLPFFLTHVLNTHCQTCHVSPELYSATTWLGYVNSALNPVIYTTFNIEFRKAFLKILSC
D2 ag-3 – qHTS of D3 Dopamine Receptor Agonist: D2 Dopamine Receptor B-arrestin Agonist Counterscreen | shares compounds with D2 ag-1 | DiscoveRx PathHunter D2 beta-arrestin, luminescence, 90 min; response scale: percent relative to full dopamine signal | Potency, µM (highest dose often 76.9 µM), most hits filed as activators | hit rate 5.9% among 2,300 | AID 720507, 2013; note: nearly all actives have a fitted effect of over 70% in size
A number is an active result; 0 = inactive; ? = inconclusive; - = not tested or not shown. Unless noted, calls come from the whole dose curve; as a rule, active = well fitted activation curve with a large enough effect; inconclusive = small, poorly fitted or top-dose-only effect; inactive = flat fitted curve, though single readings scatter.

SMILES	D2 antagonist	D2 PAM-1	D2 ag-1	D2 ag-2	D2 PAM-2	D3 arrestin ag	D2 ag-3
COc1cccc(CN2CCN(Cc3cc4ccccc4[nH]3)CC2CCO)c1 (configuration not stated)	0	0	31	0	0	0	0
CC(C)CN1CCC(=O)N([C@H](CN=[N+]=[N-])Cc2ccccc2)CC1	0	0	0	0	0	-	-
CN(C)S(=O)(=O)c1ccc(Cl)c(NC(=O)CN2CCc3ccccc3C2)c1	87.3	0	60.9	64.0	0	10µM	14.1µM
COc1ccccc1N1CCN(CC(O)COc2ccc(S(=O)(=O)N3CCOCC3)cc2)CC1 (configuration not stated)	92	0	71	?	0	0	?
COc1ccc(NC(=O)Cc2cccs2)cc1S(=O)(=O)N1CCCCC1	-	-	-	0	0	-	-
Cc1ccc(S(=O)(=O)N2CCN(CC(=O)Nc3ccnn3C3CCCC3)CC2)cc1	0	0	0	0	0	-	-
O=C(NC(=S)Nc1ccc(CN2CCOCC2)cc1)c1ccccc1[N+](=O)[O-]	-	-	-	0	0	0	0
COCCn1c(=O)[nH]c2cc(C(=O)NCCN3CCN(c4cccc(Cl)c4)CC3)ccc2c1=O	87	0	59	0	0	0	?
CCn1nc(CC(=O)Nc2ccc(-n3cnnn3)c(C)c2)c2ccccc2c1=O	0	0	0	0	0	-	-
Cc1ccc(C(=O)Nc2ccc(N3CCN(C)CC3)cc2)c(Cl)c1	0	0	0	0	0	-	-
CCC(=O)N1CCc2cc(S(=O)(=O)CCC(=O)Nc3nc(C)cs3)ccc21	0	0	64	0	0	0	0
O=C(c1cc2ccccc2o1)N1CCN(CCOc2ccccc2)CC1	96.2	0	75.6	?	0	0.199µM	?
Cc1nc2cccnc2n1-c1cccc(C(=O)NCc2ccc(OC(C)C)cc2)c1	-	0	0	-	-	-	-
CCOc1ccc(S(=O)(=O)N2CC(=O)Nc3ccccc32)cc1C#N	0	0	0	0	0	-	-
CCCN(Cc1nnc(-c2cccs2)o1)C(=O)CN1C(=O)NC2(CCC(C)CC2)C1=O (configuration not stated)	0	0	0	0	0	-	-
S=c1[nH]nc(C2CCCCC2)n1/N=C/c1ccccc1	0	0	0	0	0	-	-
O=C(Nc1cccc2ccccc12)N1CC=C(c2ccccc2)CC1	0	0	34.0	0	0	?	0
O=C(COc1coc(CN2CCN(c3ccccc3F)CC2)cc1=O)NC1CCCCC1	0	0	0	0	0	0	0
CCCCN1CC(=O)N2[C@H]3c4ccc(OC)cc4OC[C@@H]3[C@H](C(=O)OCC)[C@]2(C)C1=O	0	0	0	0	0	0	0
Cc1cccn2c(=O)nc(SCC(=O)N3CCCCC3)nc12	0	0	0	0	0	-	-
O=C(/C=C/c1ccc(F)cc1)NC(=S)N1CCN(c2ccccn2)CC1	0	0	35	0	0	0	0
CCOc1ccc(Nc2nc(N)nc(CN3CCN(c4ccccc4F)CC3)n2)cc1	33.0	0	48.4	0	0	0	?
CN(C(=O)CSc1cn(CC(=O)N2CCCCCC2)c2ccccc12)c1ccccc1	-	0	0	-	-	-	-
COc1ccc(CC2(CO)CCN(C/C=C/c3ccccc3OC)CC2)cc1	0	0	0	0	0	-	-
O=C(Cn1c(=O)n(Cc2ccccc2)c(=O)c2sc3ccccc3c21)Nc1ccc(F)cc1	-	0	0	-	-	-	-
SMILES	D2 antagonist	D2 PAM-1	D2 ag-1	D2 ag-2	D2 PAM-2	D3 arrestin ag	D2 ag-3
CCC(C)COC(c1ccccc1)(c1ccccc1)C(Oc1nc(C)cc(C)n1)C(=O)O (configuration not stated)	0	0	0	0	0	-	-
O=S(=O)(NCC(c1ccc2c(c1)OCO2)N1CCN(c2ccccc2)CC1)c1ccccc1 (configuration not stated)	80.5	0	71.3	?	0	0	?
CCOc1ccc(-c2nc(CNC(=O)NC3CCCCC3)c(C)o2)cc1	-	0	0	-	-	-	-
C=CCNC(=S)NN=C1CCCCCCC1	0	0	0	0	0	-	-
Cc1ccc(CNC(=O)CN2C(=O)CSc3c2c(C)nn3-c2ccccc2)cc1	-	0	0	-	-	-	-
CCCCCCc1c(C)c2c(cc(C)c3c(C)coc32)oc1=O	-	0	0	-	-	-	-
CSCCC(=O)N1CC[C@@H](N2CCN(c3ccccc3F)CC2)[C@H](O)C1	45	0	0	0	0	0	?
CCCCN(C)C(=O)c1nc2ccccn2c1CN1CCN(c2ccccn2)CC1	0	0	53	0	0	0	0
C/C(Cc1ccccc1)=N\NC(=O)CNC(=O)COc1ccccc1	0	0	0	0	0	-	-
O=C(NCc1ccco1)c1ccc2nc([C@@H]3O[C@H](CO)[C@H](O)[C@H](O)[C@H]3O)[nH]c2c1	-	-	-	0	0	-	-
CCOC(=O)C1CCN(CC(O)COc2ccc(C(C)(C)C)cc2)CC1 (configuration not stated)	0	0	0	?	0	-	-
O=C(NCc1ccccc1)c1nc[nH]c1C(=O)N1CCc2ccccc2C1	-	-	-	0	0	-	-
Cc1ccc(C)c(CNC(=O)c2ccc3c(c2)nc2n3CCC(C)C2)c1 (configuration not stated)	-	0	0	-	-	-	-
Cc1ccc(Nc2nc3ccccc3nc2Nc2c(C)n(C)n(-c3ccccc3)c2=O)cc1	0	0	0	0	0	-	-
CCN(C(=O)CN1C(=O)COc2ccc(S(=O)(=O)N3CCOCC3)cc21)c1cccc(C)c1	-	0	0	-	-	-	-
CC(Oc1ccc(Br)cc1)C(=O)NNC(=O)CCN1CCN(c2ccccc2)CC1 (configuration not stated)	61	0	38	0	0	0	?
Cc1ccc(C)c(N/C(N)=N/c2nc(C)cc(C)n2)c1	0	0	56	0	0	0	0
CCS(=O)(=O)N1CCN(C(C)CCc2ccccc2)CC1 (configuration not stated)	0	0	61	0	0	?	?
Cn1cc(CNCc2ccc(-n3cccn3)cc2)c(-c2ccccc2F)n1	44	0	46	?	0	0	?
CN(C)c1ccc(/C=N/NC(=O)CNC(=O)c2ccc3c(c2)OCCO3)cc1	0	0	0	0	0	-	-

Assay outcomes: PubChem BioAssay, National Center for Advancing Translational Sciences (NCATS)
